From PubChem BioAssay (Tox21)
Records with an inconclusive call do not appear. The source made the active and inactive calls. Unless noted, calls follow the shape of the dose curve; as a rule, active = well fitted curve in the direction sought with a large enough effect in the repeat runs; inconclusive = weak or mixed curves; inactive = no such curve, though single readings can be large; an effect the other way counts as inactive or inconclusive.

Legend:
[1] = qHTS assay to identify small molecule agonists of the RXR signaling pathway - cell viability counter screen (AID 1159529);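 also: HEK 293T cells carrying an RXR-alpha UAS beta-lactamase reporter; series mostly up to about 77 µM; nearly all actives have a fitted effect of over 50% in size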
Method in brief: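 Steps: seed RXR-alpha-UAS-bla HEK 293T cells in assay medium containing 2% charcoal-stripped FBS; incubate 5 hr; add compounds in DMSO; incubate 16 hr at 37 C; after the bla read, add CellTiter-Glo and read luminescence at 30 min.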

[2] = qHTS assay to identify small molecule antagonists of the retinoid acid receptor (RAR) signaling pathway - cell viability counter screen (AID 1159551); also: nearly all actives have a fitted effect of over 35% in size
Method in brief: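 Viability of C3RL4 cells is quantified from ATP by luminescence after 6 h treatment at 37 C with compounds and 1 uM retinol.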

[3] = qHTS assay to identify small molecule antagonists of the retinoic acid receptor (RAR) signaling pathway (AID 1159552; also: nearly all actives have a fitted effect of over 50% in size)
Method in brief: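 Retinol at 1 uM final stimulated RARE-luciferase expression in C3RL4 cells exposed to test compounds for 6 hr at 37 C. Reduced luminescence, read 30 min after detection reagent, indicated pathway antagonism.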

[4] = qHTS assay to identify small molecule agonists of the retinoic acid receptor (RAR) signaling pathway (AID 1159553)
Method in brief: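 Compounds dissolved in DMSO were pinned onto C3RL4 cells seeded the previous day, and plates were held 6 hr at 37 C. RARE-driven luciferase output was then read by luminescence.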

[5] = qHTS assay to identify small molecule antagonists of the constitutive androstane receptor (CAR) signaling pathway - cell viability counter screen (AID 1224837); also: series mostly up to about 92 µM; nearly all actives have a fitted effect of over 45% in size
Method in brief: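 In quantitative HTS format, compounds at 15 concentrations were applied to HepG2 cells double-transfected with hCAR and CYP2B6-2.2kb under 50 nM CITCO stimulation; live-cell protease activity was read after 23 hr via CellTiter-Fluor.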

[6] = molecular target: Nuclear receptor subfamily 1 group I member 3 (Homo sapiens) (UniProt Q14994); assay: qHTS assay to identify small molecule antagonists of the constitutive androstane receptor (CAR) signaling pathway (AID 1224838); also: nearly all actives have a fitted effect of over 40% in size
Sequence of Nuclear receptor subfamily 1 group I member 3 (Homo sapiens) (Q14994 whole entry, looked up): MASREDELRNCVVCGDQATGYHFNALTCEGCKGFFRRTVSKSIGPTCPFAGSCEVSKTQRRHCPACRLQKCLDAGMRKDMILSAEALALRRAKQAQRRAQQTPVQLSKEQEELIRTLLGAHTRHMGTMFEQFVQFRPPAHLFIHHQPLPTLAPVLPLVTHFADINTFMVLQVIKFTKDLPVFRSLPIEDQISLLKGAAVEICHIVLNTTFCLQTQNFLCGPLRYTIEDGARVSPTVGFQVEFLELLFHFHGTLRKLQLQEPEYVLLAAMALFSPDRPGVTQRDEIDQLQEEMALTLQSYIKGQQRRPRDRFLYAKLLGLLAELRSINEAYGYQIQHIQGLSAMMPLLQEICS
Method in brief: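 CITCO-stimulated (50 nM final) HepG2 cells stably transfected with hCAR and CYP2B6-2.2kb luciferase were exposed to compounds at 15 concentrations for 24 h at 37 C/5% CO2. A luciferase reagent was added and luminescence recorded after 30 min.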

[7] = molecular target: Nuclear receptor subfamily 1 group I member 3 (Homo sapiens) (UniProt Q14994); assay: qHTS assay to identify small molecule agonists of the constitutive androstane receptor (CAR) signaling pathway (AID 1224839);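 also: HepG2 cells stably carrying human CAR and a CYP2B6 luciferase reporter; series mostly up to about 92 µM; nearly all actives have a fitted effect of over 15% in size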
Method in brief: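 Cells were plated and incubated 4 hrs, then dosed with compounds at 15 concentrations. PK11195 was added to 0.75 uM final. After 24 hrs at 37 C, luciferase luminescence was measured.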

[8] = qHTS assay to identify small molecule antagonists of the estrogen related receptor signaling pathway with the pleiotropic PPARgamma coactivator (PGC) from Tox21 10K library - cell viability counter screen (AID 1224840; active = well fitted cell-killing curve with a large enough effect in the repeat runs, not every such curve was filed as active; also: nearly all actives have a fitted effect of over 40% in size)
Method in brief: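 Viability counter screen, PGC/ERR cells: 17.5 h compound exposure at 37 C, CellTiter-Fluor fluorescence endpoint.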

[9] = qHTS assay to identify small molecule antagonists of the estrogen related receptor (ERR) signaling pathway from Tox21 library - cell viability counter screen (AID 1224834); also: nearly all actives have a fitted effect of over 30% in size
Method in brief: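 In this quantitative HTS format, ERR cells receive compounds in DMSO and are incubated for 17.5 h at 37 C. Live-cell protease activity is then detected with CellTiter-Fluor.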

[10] = qHTS assay to identify small molecule agonists of the constitutive androstane receptor (CAR) signaling pathway - cell viability counter screen (AID 1224836); also: series mostly up to about 92 µM; nearly all actives have a fitted effect of over 45% in size
Method in brief: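 Cells were seeded and incubated 4 hrs. Compounds were added across 15 concentrations together with PK11195 at 0.75 uM final. Plates were incubated 23 hrs at 37 C. CellTiter-Fluor was added and fluorescence measured.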

[11] = qHTS assay to identify small molecule agonists of the estrogen related receptor signaling pathway with the pleiotropic PPARgamma coactivator (PGC) from Tox21 10K library (AID 1224842); also: nearly all actives have a fitted effect of over 15% in size
Method in brief: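 PGC/ERR reporter cell line, 2,000 cells per well, incubated 6 h at 37 C before 23 nL compound in DMSO was added. After 18 h at 37 C, One-Glo luminescence read following 30 min at room temperature.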

[12] = molecular target: Luciferin 4-monooxygenase (Photinus pyralis) (UniProt P08659); assay: qHTS assay to identify small molecule inhibitors of firefly luciferase (AID 1224835); also: series mostly up to about 120 µM; nearly all actives have a fitted effect of over 25% in size
Sequence of Luciferin 4-monooxygenase (Photinus pyralis) (P08659 whole entry, looked up): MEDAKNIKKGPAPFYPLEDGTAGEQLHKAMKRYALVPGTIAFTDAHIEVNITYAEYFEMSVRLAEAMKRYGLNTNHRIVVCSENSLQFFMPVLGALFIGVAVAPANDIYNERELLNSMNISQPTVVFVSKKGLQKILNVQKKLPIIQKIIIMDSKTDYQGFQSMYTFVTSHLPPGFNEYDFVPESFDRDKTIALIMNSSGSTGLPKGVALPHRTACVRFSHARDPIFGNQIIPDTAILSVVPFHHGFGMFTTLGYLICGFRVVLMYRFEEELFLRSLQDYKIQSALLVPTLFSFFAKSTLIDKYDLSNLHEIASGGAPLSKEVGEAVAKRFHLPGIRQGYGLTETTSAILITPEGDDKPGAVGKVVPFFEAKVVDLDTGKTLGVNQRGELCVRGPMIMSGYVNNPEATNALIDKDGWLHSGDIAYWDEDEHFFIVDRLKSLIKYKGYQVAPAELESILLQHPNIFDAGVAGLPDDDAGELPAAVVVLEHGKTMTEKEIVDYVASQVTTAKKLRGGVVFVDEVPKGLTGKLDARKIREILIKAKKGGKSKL
Method in brief: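 Biochemical qHTS: compounds run as interplate titrations against purified firefly enzyme, with D-luciferin and ATP each at its KM concentration. Light output recorded by CCD imaging.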

[13] = qHTS assay to identify small molecule antagonists of the estrogen related receptor signaling pathway with the pleiotropic PPARgamma coactivator (PGC) from Tox21 10K library (AID 1224841; call rule not given here; also: series mostly up to about 92 µM; actives are mostly falling curves and most rising ones were filed inactive; nearly all actives have a fitted effect of over 50% in size)
Method in brief: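 In the PGC/ERR line, DMSO solutions of test chemicals are pin-delivered to 2,000 cells/well six hours after dispensing. Following eighteen hours' incubation, One-Glo reagent is added and luminescence recorded.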

[14] = qHTS assay to identify small molecule antagonists of the estrogen related receptor (ERR) signaling pathway - cell viability counter screen (AID 1224818); also: series mostly up to about 46 µM
Method in brief: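 Cytotoxicity check run alongside the ERR antagonist screen: cells exposed to test compounds 17.5 h at 37 C, viability taken as CellTiter-Fluor fluorescence intensity.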

[15] = qHTS assay to identify small molecule antagonists of the estrogen related receptor (ERR) signaling pathway (AID 1224819;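 also: luminescence from an ERR-driven luciferase reporter measured with One-Glo reagent; series mostly up to about 46 µM; nearly all actives have a fitted effect of over 50% in size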)
Method in brief: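 ERR reporter cells were plated at 2,000 cells/well and left 6 h at 37 C/5% CO2 before pin-tool transfer of compounds in DMSO. After 18 h at 37 C, One-Glo was added and luminescence was read 30 min later at room temperature.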

[16] = tested on: estrogen-related receptor alpha (ERRalpha) with PGC-1alpha coactivator, human; assay: qHTS assay to identify small molecule antagonists of the estrogen related receptor signaling pathway with the pleiotropic PPARgamma coactivator (PGC) (AID 1224821; calls by dose curve)
Method in brief: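 A PGC/ERR cell line supplied by NTP is seeded, allowed 6 h at 37 C, and treated with test compounds in DMSO for 18 h. Signal is then measured as luciferase luminescence using One-Glo.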

[17] = qHTS assay to identify small molecule antagonists of the estrogen related receptor signaling pathway with the pleiotropic PPARgamma coactivator (PGC) cell viability counter screen (AID 1224822; also: series mostly up to about 46 µM)
Method in brief: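 Viable cell signal (CellTiter-Fluor, 30 min, 37 C/5% CO2) was measured in PGC/ERR cells after a 17.5 h compound incubation.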

[18] = qHTS assay to identify small molecule agonists of the estrogen related receptor signaling pathway with the pleiotropic PPARgamma coactivator (PGC) (AID 1224823)
Method in brief: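 Compounds dissolved in DMSO are added by pin tool to PGC/ERR cells that have settled for 6 h, and incubation continues 18 h at 37 C. Reporter output is measured as One-Glo luminescence.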

Measured: Potency

CC(CN)CC(C)(C)CCN (stereo not given)
inactive: [1] | [2] | [3] | [4] | [5] | [6] | [7] | [8]

CC(=O)Nc1ccc(S(=O)(=O)Cl)cc1
inactive: [1] | [2] | [9] | [10] | [5] | [6] | [7] | [8] | [11]

CC(C)C[C@H](NC(=O)CNC(=O)[C@H](Cc1ccc(O)cc1)NC(=O)[C@H](CO)NC(=O)[C@H](Cc1c[nH]c2ccccc12)NC(=O)[C@H](Cc1cnc[nH]1)NC(=O)[C@@H]1CCC(=O)N1)C(=O)N[C@@H](CCCN=C(N)N)C(=O)N1CCC[C@H]1C(=O)NCC(N)=O (stereo in doubt)
inactive: [1] | [2] | [4] | [9] | [12] | [10] | [5] | [6] | [7] | [8]

CCOc1cc(NC(C)=O)ccc1C(=O)OC
not listed: [3] | [4] | [14] | [15] | [16] | [17] | [18]
inactive: all other assays above

CC(C)OC(=O)CCCCC(=O)OC(C)C
inactive: [1] | [2] | [3] | [9] | [12] | [10] | [5] | [8]

Nc1ccc(S(=O)(=O)Nc2ccc(Cl)nn2)cc1
inactive: [1] | [9] | [12] | [10] | [5] | [6] | [7] | [8] | [13] | [11]

CC(=O)c1sc(C)nc1C
not listed: [3] | [4] | [14] | [15] | [16] | [17] | [18]
inactive: all other assays above

COC(=O)c1ccccc1C(=O)c1ccc(OCCN2CCCCC2)cc1
inactive: [1] | [2] | [9] | [12] | [5] | [6] | [7] | [8] | [13] | [11]

Nc1ccc2cc(S(=O)(=O)O)cc(O)c2c1
inactive: [1] | [2] | [3] | [10] | [5] | [6] | [7] | [8] | [13] | [11]

Cc1ccccc1C(=O)Nc1ccc(C(=O)N2CCCC(N(C)C)c3ccccc32)cc1 (stereo not given)
inactive: [1] | [2] | [4] | [12] | [10] | [5] | [8]

CC(COC(C)(C)C)OCCCO (stereo not given)
not listed: [9] | [14] | [15] | [16] | [17] | [18]
inactive: all other assays above

CCC(C)(CCC(C)C)C(=O)O (stereo not given)
inactive: [1] | [2] | [3] | [9] | [12] | [10] | [5] | [8] | [13] | [11]

CCO[Si](CCCS)(OCC)OCC
inactive: [1] | [2] | [3] | [9] | [12] | [10] | [5] | [8] | [13] | [11]

CC1COc2ccccc2N1 (stereo not given)
inactive: [1] | [3] | [9] | [10] | [5] | [6] | [7] | [8] | [13] | [11]

COCCOCCOCCOCCO
inactive: [1] | [2] | [9] | [12] | [10] | [5] | [6] | [7] | [8]

CC(C)C(=O)OCc1cccc(OC(=O)[C@@H]2N3C(=O)[C@@H](NC(=O)Cc4ccccc4)[C@H]3SC2(C)C)c1
inactive: [1] | [3] | [9] | [5] | [8]

Nc1cccc(O)c1
inactive: [1] | [2] | [3] | [4] | [10] | [5] | [6] | [7] | [8]

c1ccc2nccnc2c1
inactive: [1] | [9] | [12] | [10] | [5] | [6] | [7] | [8]

O=C(OCc1ccccc1)C(=O)OCc1ccccc1
not listed: [3] | [4] | [14] | [15] | [16] | [17] | [18]
inactive: all other assays above

NCCN1CCOCC1
inactive: [1] | [3] | [4] | [9] | [10] | [5] | [8]

N[C@@H](CCC(=O)Nc1ccc([N+](=O)[O-])cc1)C(=O)O
inactive: [1] | [2] | [3] | [4] | [6] | [7] | [8] | [13] | [11]

O=C1CC(c2ccc(Cl)cc2)CC(=O)N1
inactive: [1] | [2] | [9] | [12] | [10] | [5] | [6] | [7] | [8]

O=C(OCC1(COC(=O)c2cccnc2)CCCC(COC(=O)c2cccnc2)(COC(=O)c2cccnc2)C1O)c1cccnc1
inactive: [1] | [2] | [3] | [4] | [12] | [5] | [6] | [7] | [8]

COC(=O)[C@@H]1[C@H]2C[C@H]3c4[nH]c5ccccc5c4CCN3C[C@@H]2CC[C@@H]1O
not listed: [2] | [3] | [4] | [7]
inactive: all other assays above

C=CCCCCCCCCCCCC
inactive: [1] | [2] | [9] | [12] | [10] | [5] | [6] | [7] | [8]
